One may read the cell viability as a read-out of living cells in per cent, often relative to untreated cells.

± gives the uncertainty stated by the source.

This is an account of results in the supplement of paper PMC3898565.
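Further: viable cell number estimated from Alamar Blue fluorescence read at 560/90, part of a single-dose primary screen of an FDA-approved drug library.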

In this experiment the test system is U87. As to the kind of experiment: cell viability relative to vehicle control; higher = less growth inhibition (less active). The conditions noted are these: 10 µM; 72 h.
For the compound `CCCCN1CCCC1CNC(=O)c1cc(C#N)c2ccccc2c1OC` (centres undefined) [Nafadotride], the cell viability came out at 102 ± 1.5%. To `COCc1c(C(C)C)nc(C(C)C)c(/C=C/[C@@H](O)C[C@@H](O)CC(=O)O)c1-c1ccc(F)cc1` belongs 14.2 ± 3%.

For `CCOC(=O)[C@H](CCc1ccccc1)N[C@H]1CCc2ccccc2N(CC(=O)O)C1=O`, the cell viability stood at 107 ± 1.2%. Under `Cc1c(C(=O)NN2CCCCC2)nn(-c2ccc(Cl)cc2Cl)c1-c1ccc(I)cc1` stands 106 ± 1.3%; under `CN(C)CCc1c[nH]c2ccc(Cn3cncn3)cc12`, 101 ± 4.5%; under `CO[C@H]1/C=C/O[C@@]2(C)Oc3c(C)c(O)c4c(c3C2=O)C2=NC3(CCN(CC(C)C)CC3)NC2=C(NC(=O)/C(C)=C\C=C\[C@H](C)[C@H](O)[C@@H](C)[C@@H](O)[C@@H](C)[C@H](OC(C)=O)[C@@H]1C)C4=O`, 104 ± 2.1%. Under `COc1cc2c(cc1OC)C(=O)C(CC1CCN(Cc3ccccc3)CC1)C2` (centres undefined) [Donepezil] stands 99.1 ± 1.4%. As to `CCC(C)(C)N=C(NC#N)Nc1cccnc1`, the cell viability was found to be 107 ± 1.1%. Regarding `C[C@H]1COc2c(N3CCN(C)CC3)c(F)cc3c(=O)c(C(=O)O)cn1c23`, the cell viability is 102.8 ± 0.96%. Regarding `COc1cc2nc(N3CCN(C(=O)C4CCCO4)CC3)nc(N)c2cc1OC` (centres undefined) [Terazosin], the cell viability was 100.6 ± 0.86%. For `CN(C/C=C/C#CC(C)(C)C)Cc1cccc2ccccc12`, the cell viability stood at 103 ± 1.4%. To `COC(=O)CCc1ccc(OCC(O)CNC(C)C)cc1` (centres undefined) belongs 128 ± 3%; to `COc1cc2nc(N(C)CCCNC(=O)C3CCCO3)nc(N)c2cc1OC` (centres undefined), 101 ± 1.4%; to `CCOC(=O)[C@H](CCc1ccccc1)N[C@@H](C)C(=O)N1[C@H](C(=O)O)C[C@@H]2CCC[C@@H]21`, 101 ± 1.5%.
